These results are taken from the supplement of paper PMC3334620.

In all, about 33,000 sequences were measured (“E-score (-0.5 to 0.5)”: median about -0.054, highest 2% from about 0.35 on). Many of the other results were omitted from the sample, so the highest values are more common in it than they were.

The experiment addresses T1, Stb5 (UniProt P38699).
T1 sequence: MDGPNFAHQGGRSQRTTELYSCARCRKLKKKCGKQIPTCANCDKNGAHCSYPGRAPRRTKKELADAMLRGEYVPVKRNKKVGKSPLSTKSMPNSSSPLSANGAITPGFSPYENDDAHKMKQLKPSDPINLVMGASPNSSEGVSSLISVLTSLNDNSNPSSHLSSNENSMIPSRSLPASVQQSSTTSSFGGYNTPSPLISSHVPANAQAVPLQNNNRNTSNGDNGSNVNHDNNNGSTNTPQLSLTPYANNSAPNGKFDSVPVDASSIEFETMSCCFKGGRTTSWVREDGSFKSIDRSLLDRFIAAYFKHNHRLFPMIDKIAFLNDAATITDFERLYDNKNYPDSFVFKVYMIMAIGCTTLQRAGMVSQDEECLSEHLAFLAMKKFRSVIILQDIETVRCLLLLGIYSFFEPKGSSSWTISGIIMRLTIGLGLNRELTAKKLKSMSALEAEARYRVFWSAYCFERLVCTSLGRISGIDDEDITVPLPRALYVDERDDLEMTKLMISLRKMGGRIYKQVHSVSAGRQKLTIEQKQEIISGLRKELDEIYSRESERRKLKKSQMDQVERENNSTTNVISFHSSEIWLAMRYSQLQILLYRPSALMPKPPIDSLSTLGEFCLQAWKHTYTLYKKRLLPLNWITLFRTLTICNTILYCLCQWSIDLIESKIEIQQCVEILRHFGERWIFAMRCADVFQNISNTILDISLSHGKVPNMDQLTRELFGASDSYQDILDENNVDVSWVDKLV
Put plainly: PBM E-score (8-mer binding enrichment) (E-score (-0.5 to 0.5)); higher = stronger / more preferred TF binding. The settings on record: protein concentration: 200 nM; construct: GST-full length. On the procedure:
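Universal 'all 10-mer' protein binding microarrays (Agilent AMADID 015681) probed with GST-tagged S. cerevisiae TFs (full-length or DBD) made by in vitro transcription/translation (PURExpress), about 100-200 nM. Bound TF was detected with fluorescent anti-GST. Each ungapped 8-mer (which stands for itself and its reverse complement) is scored by the PBM enrichment score (E-score), a modified Wilcoxon-Mann-Whitney statistic from -0.5 to +0.5, computed with the Universal PBM Analysis Suite. Scale: above 0.35 generally sequence-specific binding.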
Consider TACCCCGA, for which the “PBM E-score” value came out at 0.407.

For CGCTAAGC, the “PBM E-score” value amounted to 0.0898.

As to GACCGCTA, the “PBM E-score” value is 0.359.

As to GGGTTCTA, the “PBM E-score” value was 0.162.

Take TAGTCAGA: the “PBM E-score” value is -0.116.

Consider ACAGCACC, for which the “PBM E-score” value is 0.202.

In the case of GCACCGTA, the “PBM E-score” value came out at 0.248.

As for GGTGATAC, the “PBM E-score” value stood at 0.369.

With TACGGGCA, the “PBM E-score” value amounted to 0.143.

For the sequence CCGCTCGC, the “PBM E-score” value was determined as 0.373.

Take CAAAAGAG: the “PBM E-score” value is -0.072.

With GGACCTAA, the “PBM E-score” value was 0.365.

With CGGGTGTA, the “PBM E-score” value was 0.37.

Turning to AGTCGTAC, the “PBM E-score” value is -0.189.

Turning to CAGACCGA, the “PBM E-score” value is 0.174.

Regarding CAGCACTG, the “PBM E-score” value was -0.172.

In the case of ACCGGCAC, the “PBM E-score” value was 0.373.

As to ACGGAGAC, the “PBM E-score” value worked out at 0.272.

Turning to CGTTAACC, the “PBM E-score” value is 0.0895.

Consider GACCGTCC, for which the “PBM E-score” value was 0.21.

As for AGTCGGGC, the “PBM E-score” value turned out to be 0.312.

With AAATTCAG, the “PBM E-score” value was determined as -0.221.

For the sequence GAATCTCA, the “PBM E-score” value was -0.131.

AAAAGCCT: the “PBM E-score” value was -0.122.

As for ACCTCTAT, the “PBM E-score” value was found to be -0.163.

Regarding AACCCCGA, the “PBM E-score” value worked out at 0.473.

AGTCGGTG: the “PBM E-score” value amounted to 0.385.

Regarding TAGCAGCA, the “PBM E-score” value is -0.233.

For CTACTCCC, the “PBM E-score” value came to -0.0111.

In the case of TTCACAAA, the “PBM E-score” value stood at -0.00748.

In the case of ACCCCGTC, the “PBM E-score” value worked out at 0.381.

Consider CCTGAAGG, for which the “PBM E-score” value is -0.14.

For the sequence GAACCGGC, the “PBM E-score” value stood at 0.213.

Take AACCTCCT: the “PBM E-score” value worked out at -0.234.

For the sequence GGGATGTA, the “PBM E-score” value is -0.0169.

As to AAATGCCG, the “PBM E-score” value was found to be 0.435.

As to TCCCCCGA, the “PBM E-score” value was 0.263.

As for AGTCCGGA, the “PBM E-score” value was determined as 0.39.

Turning to CGGGCTTC, the “PBM E-score” value was 0.293.

In the case of CCCCCGCG, the “PBM E-score” value is 0.325.

With GCGGTGAA, the “PBM E-score” value worked out at 0.345.

For ACACCGGA, the “PBM E-score” value came out at 0.402.

For GCCGCCAC, the “PBM E-score” value is 0.191.

On to TAGTAGGA, for which the “PBM E-score” value came to -0.0819.

With AGCGGCCT, the “PBM E-score” value was determined as 0.377.

In the case of CGGGTATA, the “PBM E-score” value amounted to 0.403.

For the sequence CGGTTCAG, the “PBM E-score” value was -0.0792.

Consider ACTCCGCT, for which the “PBM E-score” value is 0.392.

Regarding AGAAGCCT, the “PBM E-score” value was -0.0816.

As to ACGTTGAA, the “PBM E-score” value worked out at -0.0556.

Take AGTTTCTG: the “PBM E-score” value amounted to -0.117.

On to CGCGCATA, for which the “PBM E-score” value is 0.112.

In the case of CCGATCGA, the “PBM E-score” value amounted to 0.285.

For ACGCGGAC, the “PBM E-score” value turned out to be 0.241.

In the case of TCAAGTAA, the “PBM E-score” value stood at -0.0626.

With ACTCTTTG, the “PBM E-score” value came out at -0.24.

As to CGTCTAAC, the “PBM E-score” value was 0.0919.

Regarding ACCGTGGC, the “PBM E-score” value is 0.0612.

For AAGCACCT, the “PBM E-score” value turned out to be -0.21.

Take ACTTCGCT: the “PBM E-score” value amounted to -0.0885.

With AACCGATG, the “PBM E-score” value amounted to 0.143.

Consider CGGGAATA, for which the “PBM E-score” value was found to be 0.456.

ACCGGGGC: the “PBM E-score” value was 0.359.

In the case of TCACTCGA, the “PBM E-score” value is -0.204.

With ACCCTGCG, the “PBM E-score” value was determined as -0.165.

Regarding TACCGCAA, the “PBM E-score” value was found to be 0.225.

For CTTAAACC, the “PBM E-score” value is -0.0424.

For the sequence ACGGACAT, the “PBM E-score” value is 0.41.

AATCATTG: the “PBM E-score” value came out at -0.314.

AAGTGCGA: the “PBM E-score” value is 0.187.

Turning to CTAATCCC, the “PBM E-score” value worked out at 0.354.

As to GGTGATCA, the “PBM E-score” value was found to be 0.0514.

As to CGGACTTC, the “PBM E-score” value was 0.374.

For GACCCCCC, the “PBM E-score” value amounted to -0.259.

Consider AACATCCC, for which the “PBM E-score” value is 0.149.

As to ACAGAATC, the “PBM E-score” value was -0.16.

In the case of CCTGACCA, the “PBM E-score” value is -0.291.

ACCGCTAT: the “PBM E-score” value stood at 0.33.

Take AGTGCCGC: the “PBM E-score” value came out at 0.381.

On to GAAAGGCA, for which the “PBM E-score” value was 0.126.

Consider GCCGACGC, for which the “PBM E-score” value is 0.316.

On to ATATCTCC, for which the “PBM E-score” value came to 0.397.

As to ATAGCACA, the “PBM E-score” value amounted to -0.124.

With CACTGTAG, the “PBM E-score” value turned out to be -0.25.

As to ATACCGAA, the “PBM E-score” value worked out at 0.242.

Regarding CAGTCGGA, the “PBM E-score” value stood at 0.292.

Regarding GGGTCGTA, the “PBM E-score” value was determined as 0.00669.

For ATACCCGG, the “PBM E-score” value stood at 0.239.
